Consider 18 sequences from the OligoGym collection.
Further: reference of the scale not given here.

The target in the first assay is SOCS2. Briefly: pooled miR-30 sensor sort-seq; sequence = guide strand. The note with it: shRNA.
Sequence TTAACAGTCATACTTCCCCAGT came in with a sensor-assay potency score (higher = more potent) of -1.23.
In the case of TTTTCCGTCTTGGTATTCGATT, the sensor-assay potency score (higher = more potent) was -1.45.
Same read-out and setting: under TAATCTTTTAGTCTTGTTGGTA stands -0.175; under TTAGTAGGTAGTCTGAATGCGA, -0.295.
On the same count and under the same terms, under TTTGGCTTCATTAACAGTCATA stands -0.491; under TTCGAAGATTAGTTGGTCCAGC, 0.103; under TTCTCTTTTACATAGCTGCATT, -0.899.
As for TAGTAGGTAGTCTGAATGCGAG, the sensor-assay potency score (higher = more potent) was -0.794.
The same measure, in the same setting: next, TATTGTTAGTAGGTAGTCTGAA: 0.147; TTAAGCTTGGATTTGACACATA: -1.
Sequence TATCCTTGCACATCTGAACATA showed a sensor-assay potency score (higher = more potent) of -1.25.
In the case of TTGCACATCTGAACATAGTAGT, the sensor-assay potency score (higher = more potent) amounted to 0.207.

Another assay has as its target SOHLH2. The assay is described as above. The note with it: shRNA.
Turning to TTCGCTGTAGGACCTCTGCAGG, the sensor-assay potency score (higher = more potent) was -0.848.
In turn, TATATTTCACATAATCAACTGT yielded a sensor-assay potency score (higher = more potent) of 0.64.
The same measure, in the same setting: next, TTGATGGAACTCTCACAGCTTC: -0.632; TATGTTTGCAAATAGTTTCTGT: 0.299; TTTGAGGGACATGTTGTCCAGT: -0.779.
On to TTCTCGAACTCTGACAACGAAG, for which the sensor-assay potency score (higher = more potent) is -1.44.
